10 compounds from PubChem BioAssay (NCATS) can be followed below.

Results filed as inconclusive are left out. Active and inactive are the calls of the source. Unless noted, the call rests on the fitted dose curve; in most records, active means well fitted curve in the direction sought with a large enough effect; inconclusive means small, poorly fitted or top-dose-only effect, or another doubt; inactive means no such curve, though single readings can be large; an effect the other way counts as inactive or inconclusive.

Assay [1] addresses Protein phosphatase 1D (Homo sapiens) (UniProt O15297). The assay can be described thus: RapidFire Mass Spectrometry qHTS Assay for Modulators of WT P53-Induced Phosphatase 1 (WIP1) (AID 1347424).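 Further: amount of dephosphorylated VEPPL-S-QETFS peptide product formed by WIP1; series mostly up to about 63 µM.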 The procedure, abridged: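 10 nM WIP1 preincubated with compounds 1 hr at room temperature in pH 7.5 Tris buffer with 30 mM MgCl2, 1 mM TCEP; 2 uM VEPPL-pS-QETFS phosphopeptide for 5 min, formic acid quench; dephosphorylated product quantified by RapidFire MS against labelled standard.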
A general note: In qHTS, concentration-response curves come from the screen itself.

For assay [2] the target is unchanged. The assay can be described thus: Rhodamine-PBP qHTS Assay for Modulators of WT P53-Induced Phosphatase 1 (WIP1) (AID 1347425). The procedure, abridged: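 The read-out is the change in Rhodamine-PBP fluorescence (f1 - f0, ex 525/em 598 nm) as Pi is released, read each minute for 11 min. Final reaction: 5 nM WIP1, 10 uM phosphopeptide VEPPL-pS-QETFS, 10 uM Rh-PBP, 50 mM Tris-HCl pH 7.5, 30 mM MgCl2. Compound was preincubated with enzyme for 1 hour at room temperature.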

Assay [3] is described as follows: Primary qHTS for inhibitors of SARS-S pseudo-typed particle cell entry (AID 1479145; calls by dose curve; further: nearly all actives have a fitted effect of over 45% in size).
A short description of assay [4]: Primary qHTS for Huh7 cytotoxicity: counterscreen for inhibitors of MERS-S pseudotyped particle cell entry (AID 1479147; calls by dose curve).
Assay [5] in a line: Primary qHTS for inhibitors of MERS-S pseudo-typed particle cell entry (AID 1479149; calls by dose curve; further: nearly all actives have a fitted effect of over 60% in size).
The nature of assay [6]: Primary qHTS for Vero E6 cytotoxicity: counterscreen for inhibitors of SARS-S pseudo-typed particle cell entry (AID 1479150; calls by dose curve).
The nature of assay [7]: Primary qHTS for inhibitors of La Crosse Virus (LACV) - induced cell death in SH-SY5Y cells (AID 1508616).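 Further: top concentration of the series differs between compounds; higher means more rescue of cells from virus-induced death.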 Summed up: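 Readout was luminescence from ATPLite 1step added after a 6-day LACV infection (0.01 MOI) of SH-SY5Y cells that had received pin-transferred compound 24 hr after seeding.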
Assay [8] has as its target Calcium and integrin-binding protein 1 (Homo sapiens) (UniProt Q99828). Put plainly: Primary qHTS for Identification of Calcium Integrin Binding Protein 1 (CIB1) Competitor (AID 1508620). Further: potency means the concentration at half of the fitted maximal effect. Summed up:
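Fluorescence polarization competition: GST-tagged CIB1 (1 uM final) preincubated with compound 15 min at room temperature, then FITC-labelled alphaIIb peptide (100 nM final) added. After 15 min at room temperature, polarization read at Ex 480/Em 540.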

A short description of assay [9]: Primary qHTS for small molecule stabilizers of the endoplasmic reticulum resident proteome: Secreted ER Calcium Modulated Protein (SERCaMP) assay (AID 1508630). The procedure, abridged:
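GLuc-SERCaMP-expressing SH-SY5Y cells, pretreated 16 h with compound, are challenged with thapsigargin to empty ER calcium stores; after 4 h, coelenterazine is added directly to the medium and luminescence is imaged.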

A short description of assay [10]: A High-Content qHTS Against Drug Library for the Identification of Small Molecules that Inhibit DYT1 Early Onset Primary Dystonia-Associated Cell Pathology (AID 1645839; calls by dose curve; further: series mostly up to about 46 µM). Summed up:
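Flp-In T-REx 293 cells with tetracycline-inducible EGFP-delE hTOR1A (WT EGFP-hTOR1A as reference), 800 cells/well; compound added with tetracycline, 48 h at 37 C. Fixed, permeabilized cells imaged; %pathology (punctate TorsinA) primary, cell count counterscreen.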

Assay [11] has as its target Cytochrome P450 2D6 (Homo sapiens) (UniProt P10635). The assay can be described thus: Cytochrome P450 family 2 subfamily D member 6 (CYP2D6) small molecule antagonists: luciferase biochemical (cell-free) qHTS assay (AID 1645840; active means well fitted curve in the direction sought with a large enough effect in the repeat runs; an effect the other way counts as inactive or inconclusive; further: nearly all actives have a fitted effect of over 55% in size; further: potency means the concentration at half of the fitted maximal effect). The procedure, abridged: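 P450-Glo luminescent screen: recombinant CYP2D6 enzyme–proluciferin substrate mix preincubated with compound 10 min at room temperature, then NADPH regeneration added for 1 h at room temperature. Detection reagent added for 20 min; luciferin light read as relative luminescence units.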

Assay [12] is described as follows: Validation qHTS assay for inhibitors of Activation Induced Cytidine Deaminase (AID): UDG Counterscreen signal (AID 1347427). The procedure, abridged: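 Counterscreen read of UDG activity (2 U/mL, 4/3x) in the FRET deamination format with AID (1 uM, 4/3x), DJC20/DJC23 substrates (250 nM, 4x), 4 h at room temperature. NaOH stop, fluorescence at 560 ex/665 em.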
Assay [13] addresses Single-stranded DNA cytosine deaminase (Homo sapiens) (UniProt Q9GZX7). The assay can be described thus: Validation qHTS assay for inhibitors of Activation Induced Cytidine Deaminase (AID): AID signal (AID 1347429). Summed up: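 In this coupled qHTS, AID deaminates a FRET-labelled ssDNA substrate in the presence of UDG over 4 hr at room temperature. Compounds span up to 114 uM final.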

The target of assay [14] is Calcium and integrin-binding protein 1 (Homo sapiens) (UniProt Q99828). Put plainly: Validation qHTS for Identification of Calcium Integrin Binding protein 1 (CIB1) Competitor (AID 1508618). Summed up: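 CIB1-GST (1 uM final) incubated 15 min at room temperature with compounds (up to 114 uM), then FITC-labelled alphaIIb peptide (100 nM) added. FP read (Ex 480/Em 540) after 15 min, pH 7.4 buffer containing 5 mM CaCl2.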
Sequence of Calcium and integrin-binding protein 1 (Homo sapiens) (Q99828 whole entry, looked up): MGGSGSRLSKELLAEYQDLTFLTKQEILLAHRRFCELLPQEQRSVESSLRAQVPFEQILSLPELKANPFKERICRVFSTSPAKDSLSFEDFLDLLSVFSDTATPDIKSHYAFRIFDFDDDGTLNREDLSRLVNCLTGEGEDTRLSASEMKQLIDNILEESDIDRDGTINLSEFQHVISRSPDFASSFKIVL

Sequence of Protein phosphatase 1D (Homo sapiens) (O15297 whole entry, looked up): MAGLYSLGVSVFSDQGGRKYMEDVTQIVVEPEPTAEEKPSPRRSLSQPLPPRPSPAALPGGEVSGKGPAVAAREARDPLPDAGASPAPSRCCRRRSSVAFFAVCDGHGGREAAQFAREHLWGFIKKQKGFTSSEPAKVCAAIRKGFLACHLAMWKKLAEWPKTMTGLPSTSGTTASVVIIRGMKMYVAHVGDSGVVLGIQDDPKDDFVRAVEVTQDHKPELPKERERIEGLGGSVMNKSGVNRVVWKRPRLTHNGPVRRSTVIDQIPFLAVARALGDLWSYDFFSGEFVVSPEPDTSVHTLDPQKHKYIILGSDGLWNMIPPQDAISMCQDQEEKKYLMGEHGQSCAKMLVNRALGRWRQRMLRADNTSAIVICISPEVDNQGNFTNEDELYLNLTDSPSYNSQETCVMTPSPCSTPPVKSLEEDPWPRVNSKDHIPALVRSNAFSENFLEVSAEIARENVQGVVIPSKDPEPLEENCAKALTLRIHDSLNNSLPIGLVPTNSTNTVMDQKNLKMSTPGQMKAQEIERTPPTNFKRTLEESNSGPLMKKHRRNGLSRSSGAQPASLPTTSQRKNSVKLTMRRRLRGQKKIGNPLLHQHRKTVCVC
Sequence of Cytochrome P450 2D6 (Homo sapiens) (P10635 whole entry, looked up): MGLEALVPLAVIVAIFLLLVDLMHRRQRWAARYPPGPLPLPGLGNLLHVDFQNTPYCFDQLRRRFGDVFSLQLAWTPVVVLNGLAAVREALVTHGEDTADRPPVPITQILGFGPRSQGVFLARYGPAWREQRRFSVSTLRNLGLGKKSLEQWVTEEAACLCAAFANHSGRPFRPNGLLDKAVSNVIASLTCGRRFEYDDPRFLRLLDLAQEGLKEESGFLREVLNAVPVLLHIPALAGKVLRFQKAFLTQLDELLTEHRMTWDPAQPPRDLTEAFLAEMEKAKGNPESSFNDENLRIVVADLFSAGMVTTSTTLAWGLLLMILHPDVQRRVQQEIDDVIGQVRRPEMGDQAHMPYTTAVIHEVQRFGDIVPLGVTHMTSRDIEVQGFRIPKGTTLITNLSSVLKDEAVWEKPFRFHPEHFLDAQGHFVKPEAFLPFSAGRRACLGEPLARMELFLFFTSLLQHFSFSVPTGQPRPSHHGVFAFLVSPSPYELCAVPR
Sequence of Single-stranded DNA cytosine deaminase (Homo sapiens) (Q9GZX7 whole entry, looked up): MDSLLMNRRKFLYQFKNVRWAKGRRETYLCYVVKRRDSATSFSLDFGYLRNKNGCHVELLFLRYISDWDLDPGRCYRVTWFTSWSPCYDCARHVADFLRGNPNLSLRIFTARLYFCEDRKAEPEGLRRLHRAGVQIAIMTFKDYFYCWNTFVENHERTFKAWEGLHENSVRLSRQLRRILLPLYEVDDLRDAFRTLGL

As to `CN(C)C(=O)Oc1cc(OC(=O)N(C)C)cc(C(O)CNC(C)(C)C)c1` (stereo not given), the Potency result in assay [1], in assay [3], in assay [4], in [5], in assay [6] and in assay [8] was “inactive” each time. Further, the outcome in assay [2], in assay [7], in assay [9] and in [10] was inactive. Further, in [11], the Potency was 8.71 µM (active).

For the compound `CCC(=O)O[C@H]1CC[C@H]2[C@@H]3CCC4=CC(=O)CC[C@]4(C)[C@H]3CC[C@]12C`, the Potency entry in [1], in assay [3], in assay [4], in assay [5], in [6] and in assay [8] was “inactive” each time. For the same compound, the call in assay [2], in [7] and in [9] was inactive.

For the compound `COc1ccc(C(=O)N2CCCC2=O)cc1`, the Potency entry in assay [1], in assay [3], in assay [4], in assay [5], in assay [6] and in assay [8] was “inactive” in each case. For the same compound, the call in assay [2], in assay [12], in assay [13], in assay [7], in [14] and in assay [10] was inactive.

For the compound `CC(C)(O)C(Cl)(Cl)Cl`, the Potency result in assay [1], in assay [3], in [4], in assay [5], in [6] and in [8] was “inactive” throughout. Further, the Potency entry in [11] is “inactive”. The result in assay [2], in assay [7], in assay [9] and in [10] was inactive.

Regarding `CNC(C)Cc1ccccc1OC` (stereo not given), the Potency result in assay [1], in assay [3], in assay [4], in assay [5], in [6] and in assay [8] was “inactive” throughout. Besides, the compound was called inactive in assay [2], in assay [7], in assay [9] and in assay [10].

As for `COc1ccc(CN2CCNCC2)c(OC)c1OC`, the Potency result in [1], in assay [3], in assay [4], in [5], in assay [6] and in [8] was “inactive” each time. In addition, the result in assay [2], in assay [7] and in assay [10] was inactive.

With `CC(CC(C(N)=O)(c1ccccc1)c1ccccc1)N(C)C` (stereo not given), the Potency entry in assay [1], in [3], in assay [4], in [5], in [6] and in [8] was “inactive” each time. The call in assay [2], in assay [7], in assay [9] and in assay [10] was inactive.

As to `CC[C@]1(O)CC[C@H]2[C@@H]3CCC4=CCCC[C@@H]4[C@H]3CC[C@@]21C`, the Potency result in assay [1], in assay [3], in [4], in assay [5] and in [6] was “inactive” in each case. The outcome in assay [2] and in assay [7] was inactive. Further, the Potency in assay [8] was 31.6 µM (active); in [11], 17.4 µM (active).

On to `CCCCC1C(=O)NC(=O)N(C2CCCCC2)C1=O` (stereo not given), for which the Potency entry in [1], in assay [3], in [4], in assay [5], in [6] and in [8] was “inactive” in each case. In addition, the Potency result in [11] is “inactive”. The compound was called inactive in [2], in assay [7] and in assay [10].

In the case of `Cc1ccc(N=CN(C)C=Nc2ccc(C)cc2C)c(C)c1`, the Potency result in [1], in assay [3], in assay [4], in [5], in assay [6] and in assay [8] was “inactive” each time. Moreover, the call in assay [2], in assay [7] and in [10] was inactive.
